# Records with an inconclusive call do not appear. For some of these results: Measured potencies and affinities stand elsewhere. Activity calls are given as the source filed them. Starred links: 1 amine or outer side, 2 acyl side, 3 side chain; linkers in the order of their positions; H or OH if unused. Positions of bridges follow the written chain, without caps; N, C: chain ends. Non-standard residues stand in square brackets, D forms with d. Residues, ends and D or L forms follow the SMILES beside them. ξ: configuration not given here. *: point of attachment. ΔAla(3-NHCONH2) = NC(=O)NC=C(N)C(=O)O; X1 = NC1=NCCC(C(N[*:1])C(=O)[*:2])N1; ξβ3hOrn = NCCCC(N)CC(=O)*; Dap = NC[CH](N)C(=O)O
# Legend:
# [1] = Ebola virus entry assay, green fluorescence channel
# [2] = Ebola virus entry assay, blue channel fluorescence
# [3] = qHTS profiling of the MIPE4 collection as inhibitors of Plasmodium falciparum (3D7) proliferation (AID 743344);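 further: scaled between DMSO vehicle wells and 0.29 µM artemisinin as full inhibition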; settings: P. falciparum 3D7 in erythrocytes, SYBR Green DNA fluorescence, 72 h
# In short: (§1)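 Parasite DNA was quantified by SYBR Green I fluorescence (ex 485, em 535 nm) after overnight lysis in saponin/Triton buffer at room temperature. Cultures at 0.3% parasitemia and 2.5% hematocrit were first exposed to compound for 72 h at 37 C; signals were normalised to artemisinin (0.29 uM) and vehicle wells.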
# [4] = qHTS profiling of the MIPE4 collection as inhibitors of Plasmodium falciparum (DD2) proliferation (Rep 2) (AID 743346); settings: P. falciparum Dd2 in erythrocytes, SYBR Green DNA, 72 h
# In short: as §1
# [5] = qHTS profiling of the MIPE4 collection as inhibitors of Plasmodium falciparum (HB3) proliferation (AID 743347);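 further: plate controls were DMSO vehicle wells for no effect and artemisinin wells for full effect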; settings: P. falciparum HB3 in erythrocytes, SYBR Green DNA, 72 h
# In short: as §1
# [6] = qHTS profiling for inhibitors of Plasmodium falciparum (3D7) proliferation (AID 743322);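 further: infected erythrocytes exposed to compound for 72 h before lysis; 100% = DMSO vehicle wells and 0% = 0.29 µM artemisinin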; settings: P. falciparum 3D7 proliferation; at 28.7 µM (top of the series)
# In short: as §1
# [7] = qHTS profiling for inhibitors of Plasmodium falciparum (DD2) proliferation (AID 743323); settings: lower = more inhibition; at 28.7 µM (top of the series)
# In short: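 1536-well qHTS; infected RBCs 0.3% parasitemia/2.5% Hct final; cpd 72 h 37 C 5% CO2; lysis buffer + SYBR Green I, o/n RT dark; FI 485/535; norm. to 0.29 uM artemisinin and DMSO, plate-stack corrected.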
# [8] = qHTS profiling for inhibitors of Plasmodium falciparum (HB3) proliferation (AID 743324; active means well fitted curve in the direction sought with a large enough effect; an effect the other way counts as inactive or inconclusive;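 further: 100% = DMSO vehicle wells and 0% = artemisinin-treated control wells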); settings: Plasmodium falciparum HB3 blood-stage proliferation; at 28.7 µM (top of the series)
# In short: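 SYBR Green fluorescence (485 ex/535 em) of lysed cultures, incubated overnight at room temperature in the dark, quantifies parasite DNA. Infected erythrocytes at 0.3% parasitemia and 2.5% hematocrit were exposed 72 h; values normalized to DMSO and 0.29 uM artemisinin controls.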
# [9] = qHTS assay for cell viability of the p53RE-bla HCT-116 cell line (AID 743292; active means well fitted curve in the direction sought with a large enough effect; an effect the other way counts as inactive or inconclusive; further: nearly all actives have a fitted effect of over 55% in size; further: potency means the concentration at half of the fitted maximal effect); settings: p53RE-bla HCT-116 viability, ATP luminescence, 16 h; series mostly up to 95 µM
# In short: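 In this qHTS counter-screen, metabolically competent p53RE-bla HCT-116 cells were counted via their ATP content. Compounds were applied for 16 h at 37 C and luciferase-coupled luminescence was measured.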
# [10] = at 28.5 µM (top of the series) unless noted
# [11] = at 0.217 µM (top of the series)
# Wherever efficacy is given: 0% is about no effect.
smiles,measurement,setting,value
CC1(C)S[C@@H]2[C@H](NC(=O)[C@H](N)c3ccccc3)C(=O)N2[C@H]1C(=O)O,efficacy,[1],-14% (inactive)
same,outcome,[2],inactive
Cc1ccc(-c2nc3ccc(C)cn3c2CC(=O)N(C)C)cc1,efficacy,[1],-21.9% (inactive)
same,outcome,[2],inactive
COC(=O)N[C@H](C(=O)N[C@@H](Cc1ccccc1)[C@@H](O)CN(Cc1ccc(-c2ccccn2)cc1)NC(=O)[C@@H](NC(=O)OC)C(C)(C)C)C(C)(C)C,efficacy,[1],21.7% (inactive)
same,outcome,[2],inactive
C=C1CC[C@@]2(O)[C@H]3Cc4ccc(O)c5c4[C@@]2(CCN3CC2CC2)[C@H]1O5,efficacy,[1],46.6% (inactive)
same,outcome,[2],inactive
Cc1ccc(O)c([C@H](CCN(C(C)C)C(C)C)c2ccccc2)c1,efficacy,[1],106% (inactive)
same,AC50,[2],12.6 µM (active)
CN(C/C=C/C#CC(C)(C)C)Cc1cccc2ccccc12,efficacy,[1],-24.6% (inactive)
same,outcome,[2],inactive
COc1ccc(Cl)cc1C(=O)NCCc1ccc(S(=O)(=O)NC(=O)NC2CCCCC2)cc1,efficacy,[1],15.6% (inactive)
same,outcome,[2],inactive
C[C@]12CC[C@H]3[C@@H](CCC4=CC(=O)CC[C@@H]43)[C@@H]1CC[C@@H]2OC(=O)CCc1ccccc1,efficacy,[1],-39.3% (inactive)
same,outcome,[2],inactive
O=C1C(=O)c2ccccc2C(O)=C1C1CCC(c2ccc(Cl)cc2)CC1 (stereo not given),efficacy,[1],18.6% (inactive)
same,outcome,[2],inactive
O=C(O)c1cn(C2CC2)c2cc(N3CCNCC3)c(F)cc2c1=O,efficacy,[1],-9.16% (inactive)
same,outcome,[2],inactive
OCCN1C[C@H](O)[C@@H](O)[C@H](O)[C@H]1CO,efficacy,[1],-21.2% (inactive)
same,outcome,[2],inactive
CCCC(CCC)C(=O)O,efficacy,[1],-11.7% (inactive)
same,outcome,[2],inactive
CCN(CC)CCOC(=O)C1(C2CCCCC2)CCCCC1,efficacy,[1],45% (inactive)
same,outcome,[2],inactive
CCCN[C@H]1CCc2nc(N)sc2C1,efficacy,[1],-13.1% (inactive)
same,outcome,[2],inactive
CC(=O)CCCCn1c(=O)c2c(ncn2C)n(C)c1=O,efficacy,[1],-14.2% (inactive)
same,outcome,[2],inactive
NC[C@H](O)c1ccc(O)c(O)c1,efficacy,[1],112% (inactive)
same,outcome,[2],inactive
CCc1nn(CCCN2CCN(c3cccc(Cl)c3)CC2)c(=O)n1CCOc1ccccc1,efficacy,[1],111% (inactive)
same,outcome,[2],inactive
Cc1cn([C@H]2C[C@H](N=[N+]=[N-])[C@@H](CO)O2)c(=O)[nH]c1=O,efficacy,[1],17% (inactive)
same,outcome,[2],inactive
NCCC(O)(P(=O)(O)O)P(=O)(O)O,efficacy,[1],-9.39% (inactive)
same,outcome,[2],inactive
CC(C)Nc1cccnc1N1CCN(C(=O)c2cc3cc(NS(C)(=O)=O)ccc3[nH]2)CC1,efficacy,[1],-26% (inactive)
same,outcome,[2],inactive
C[C@](N)(Cc1ccc(O)c(O)c1)C(=O)O,efficacy,[1],20.7% (inactive)
same,outcome,[2],inactive
CCCCNC(=O)NS(=O)(=O)c1ccc(C)cc1,efficacy,[1],-19.2% (inactive)
same,outcome,[2],inactive
CN1C(=O)CC(C)(c2ccccc2)C1=O (stereo not given),efficacy,[1],-45.4% (inactive)
same,outcome,[2],inactive
CC(S)C(=O)NCC(=O)O (stereo not given),efficacy,[1],-25.6% (inactive)
same,outcome,[2],inactive
NNc1nncc2ccccc12,efficacy,[1],-27.3% (inactive)
same,outcome,[2],inactive
CCCSc1ccc2nc(NC(=O)OC)[nH]c2c1,efficacy,[1],60.2% (inactive)
same,outcome,[2],inactive
CC(C)C1CCC(C(=O)N[C@H](Cc2ccccc2)C(=O)O)CC1 (stereo not given in full),efficacy,[1],-31.7% (inactive)
same,outcome,[2],inactive
CCCC(=O)Nc1ccc(OCC(O)CNC(C)C)c(C(C)=O)c1 (stereo not given),efficacy,[1],8.06% (inactive)
same,outcome,[2],inactive
CCOC(=O)c1ncn2c1CN(C)C(=O)c1cc(F)ccc1-2,"parasite growth, % of DMSO control",[3]; [10],69.1%
same,"parasite growth, % of control (lower = inhibition)",[4]; [10],74.8%
same,"growth, % of control",[5]; [10],94.6%
same,efficacy,[1],-22.5% (inactive)
same,outcome,[2],inactive
NCCCC(N)CC(=O)NCC1NC(=O)C(CO)NC(=O)C(N)CNC(=O)C(C2CCN=C(N)N2)NC(=O)C(=CNC(N)=O)NC1=O (stereo not drawn) (H-[Dap]S[Dap](ξβ3hOrn)[ΔAla(3-NHCONH2)][X1]; lactam 1-C; configuration not given here),"parasite growth, % of DMSO control",[3]; [11],92.7%
same,"parasite growth, % of DMSO control",[3]; at 28.5 µM (top of the series),101%
same,"parasite growth, % of control (lower = inhibition)",[4]; [11],121%
same,"parasite growth, % of control (lower = inhibition)",[4]; at 28.5 µM (top of the series),113%
same,"growth, % of control",[5]; [11],101%
same,"growth, % of control",[5]; at 28.5 µM (top of the series),86.8%
same,efficacy,[1],13% (inactive)
same,outcome,[2],inactive
CC(C)NCC(O)COc1cccc2[nH]ccc12 (stereo not given),efficacy,[1],-19.5% (inactive)
same,outcome,[2],inactive
Oc1cn2c(n1)Nc1ccc(Cl)c(Cl)c1C2,remaining parasite growth % (stronger effect = lower value),[6],107%
same,"activity, percent of control",[7],97.1%
same,"remaining proliferation (% of control), lower = more inhibition",[8],97.7%
same,efficacy,[1],-19.4% (inactive)
same,outcome,[2],inactive
CC(COc1ccccc1)N(CCCl)Cc1ccccc1 (stereo not given),"growth, % of control",[5]; [10],91.2%
same,efficacy,[1],44% (inactive)
same,outcome,[2],inactive
OC(Cn1cncn1)(Cn1cncn1)c1ccc(F)cc1F,"parasite growth, % of DMSO control",[3]; [10],95.6%
same,"parasite growth, % of control (lower = inhibition)",[4]; [10],88.1%
same,"growth, % of control",[5]; [10],103%
same,efficacy,[1],-11.5% (inactive)
same,outcome,[2],inactive
CN(C)[C@@H]1C(=O)C(C(N)=O)=C(O)[C@@]2(O)C(=O)C3=C(O)c4c(O)cccc4[C@@](C)(O)[C@H]3C[C@@H]12,"parasite growth, % of DMSO control",[3]; [10],28.7%
same,"parasite growth, % of control (lower = inhibition)",[4]; [10],30.2%
same,"growth, % of control",[5]; [10],32.8%
same,efficacy,[1],106% (inactive)
same,outcome,[2],inactive
COc1cc2c(c(OC)c1OC)-c1ccc(OC)c(=O)cc1[C@@H](NC(C)=O)CC2,"parasite growth, % of DMSO control",[3]; [10],34.7%
same,"parasite growth, % of control (lower = inhibition)",[4]; [10],42.5%
same,"growth, % of control",[5]; [10],35.4%
same,efficacy,[1],-81.3% (inactive)
same,AC50,[2],0.316 µM (active)
CCN(C)C(=O)Oc1cccc([C@H](C)N(C)C)c1,"parasite growth, % of DMSO control",[3]; [10],92%
same,"parasite growth, % of control (lower = inhibition)",[4]; [10],69.6%
same,"growth, % of control",[5]; [10],82.1%
same,efficacy,[1],11.7% (inactive)
same,outcome,[2],inactive
CC(C)CC(N(C)C)C1(c2ccc(Cl)cc2)CCC1 (stereo not given),"parasite growth, % of DMSO control",[3]; [10],90.3%
same,"parasite growth, % of control (lower = inhibition)",[4]; [10],137%
same,"growth, % of control",[5]; [10],105%
same,efficacy,[1],-28.7% (inactive)
same,outcome,[2],inactive
N[C@@H](Cc1ccc(N(CCCl)CCCl)cc1)C(=O)O,Potency,[9],inactive
same,"parasite growth, % of DMSO control",[3]; [10],47.5%
same,"parasite growth, % of control (lower = inhibition)",[4]; [10],31.9%
same,"growth, % of control",[5]; [10],57.1%
same,efficacy,[1],12.7% (inactive)
same,outcome,[2],inactive
Cc1c(OCC(F)(F)F)ccnc1CS(=O)c1nc2ccccc2[nH]1 (stereo not given),"parasite growth, % of DMSO control",[3]; [10],56.6%
same,"parasite growth, % of control (lower = inhibition)",[4]; [10],42.1%
same,"growth, % of control",[5]; [10],50.8%
same,efficacy,[1],18.5% (inactive)
same,outcome,[2],inactive
CCN(CCO)CCCC(C)Nc1ccnc2cc(Cl)ccc12 (stereo not given),efficacy,[1],21.3% (inactive)
same,outcome,[2],inactive
O=NN(CCCl)C(=O)NCCCl,"parasite growth, % of DMSO control",[3]; [10],95.8%
same,"parasite growth, % of control (lower = inhibition)",[4]; [10],150%
same,"growth, % of control",[5]; [10],83.1%
same,efficacy,[1],-15% (inactive)
same,outcome,[2],inactive
O=NN(CCCl)C(=O)NC1CCCCC1,"parasite growth, % of DMSO control",[3]; [10],91.7%
same,"parasite growth, % of control (lower = inhibition)",[4]; [10],72.9%
same,"growth, % of control",[5]; [10],74.9%
same,efficacy,[1],-12.9% (inactive)
same,outcome,[2],inactive
C[C@]12C/C(=C/O)C(=O)C[C@@H]1CC[C@@H]1[C@@H]2CC[C@@]2(C)[C@H]1CC[C@]2(C)O,Potency,[9],50.1 µM (active)
same,efficacy,[1],90.8% (inactive)
same,outcome,[2],inactive
